PubChem BioAssay AID2284122 (EPA ToxCast)
Calls of active or inactive are those of the source. How the source made its calls: active means hit-call score of the fitted dose curve at least 0.9, where 1 is the maximum; inactive means score below 0.9.

molecular target: human TRKA Receptor Tyrosine Kinase, NTRK1 (gene 4914) (UniProt P04629); assay: ERF_FR_ENZ_hNTRK1: Eurofins (ERF) Enzymatic Radiometric [Km ATP] KinaseProfiler LeadHunter Assay for human TRKA Receptor Tyrosine Kinase
Experimental: ERF_FR_ENZ_hNTRK1 is a biochemical, single-readout assay that uses extracted gene-proteins in a cell-free assay. Measurements were taken 0.16 hour after chemical dosing in a 96-well plate. See TRKA Human RTK Kinase Enzymatic LANCE Assay [Km ATP], Cerep.ERF_FR_ENZ_hNTRK1 is an assay component calculated from the ERF_FR_ENZ_hNTRK1 assay. It is designed to measure enzyme activity using a type of enzyme reporter as detected by fluorescence intensity with LANCE technology.Data from the assay component ERF_FR_ENZ_hNTRK1 was analyzed at the assay endpoint, ERF_FR_ENZ_hNTRK1, in the positive analysis fitting direction relative to DMSO as the negative control and baseline of activity. Using a type of enzyme reporter, loss-of-signal activity can be used to understand changes in enzymatic activity as they relate to gene NTRK1. To generalize the intended target to other relatable targets, this assay endpoint is annotated to the kinase intended target family, where the subfamily is receptor tyrosine kinase.
TrkA (h) is incubated with 8 mM MOPS pH 7.0, 0.2 mM EDTA, 250 uM […], 10 mM MgAcetate and [g- 33P]-ATP (specific activity and concentration as required). The reaction is initiated by the addition of the Mg/ATP mix. After incubation for 40 minutes at room temperature, the reaction is stopped by the addition of phosphoric acid to a concentration of 0.5%. An aliquot of the reaction is then spotted onto a filter and washed four times for 4 minutes in 0.425% phosphoric acid and once in methanol prior to drying and scintillation counting.Compound should be supplied in 100% DMSO.We require a stock solution at a concentration of at least 50x higher than the Final Assay Concentration of your cpd. A 10mM stock is also acceptable.When ordering fewer than 60 kinase assays, we need 120uL of 50x concentrated stock. For more than 60 assays, we need 420 uL of 50xcc stock. Please apply the conversion if you provide 10mM stock solution or compounds in powder form (pre-weighed is required) From 50 cpds supplied as solids, the TAT will be extended.

Chain of human TRKA Receptor Tyrosine Kinase, NTRK1 (gene 4914) (P04629 whole entry, looked up): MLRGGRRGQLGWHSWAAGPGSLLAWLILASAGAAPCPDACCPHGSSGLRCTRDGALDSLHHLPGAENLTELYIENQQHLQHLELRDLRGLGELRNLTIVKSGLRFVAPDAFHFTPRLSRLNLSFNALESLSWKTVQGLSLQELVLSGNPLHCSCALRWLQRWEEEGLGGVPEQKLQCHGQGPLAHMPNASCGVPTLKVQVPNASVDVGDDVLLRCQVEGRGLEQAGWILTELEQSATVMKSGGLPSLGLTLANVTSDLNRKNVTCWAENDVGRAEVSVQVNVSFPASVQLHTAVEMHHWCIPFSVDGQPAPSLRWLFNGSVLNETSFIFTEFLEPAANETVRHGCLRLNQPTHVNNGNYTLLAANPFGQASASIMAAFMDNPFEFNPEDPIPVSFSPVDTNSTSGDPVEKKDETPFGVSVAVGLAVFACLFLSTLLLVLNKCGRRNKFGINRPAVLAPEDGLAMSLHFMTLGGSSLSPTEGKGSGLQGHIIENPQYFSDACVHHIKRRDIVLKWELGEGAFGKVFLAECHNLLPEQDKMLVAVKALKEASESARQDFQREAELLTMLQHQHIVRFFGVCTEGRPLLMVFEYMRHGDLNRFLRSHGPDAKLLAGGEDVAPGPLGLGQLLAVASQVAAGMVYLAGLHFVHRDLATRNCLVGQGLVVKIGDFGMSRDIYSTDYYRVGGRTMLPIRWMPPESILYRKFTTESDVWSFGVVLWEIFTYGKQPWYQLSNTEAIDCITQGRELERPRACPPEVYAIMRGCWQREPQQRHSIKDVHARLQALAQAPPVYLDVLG

SMILES	AC50	outcome
COc1cc(/C=C/C(=O)CC(=O)/C=C/c2ccc(O)c(OC)c2)ccc1O	3.85 µM (active)	–
COc1cc(CCC(=O)CC(=O)CCc2ccc(O)c(OC)c2)ccc1O	–	inactive
O=C(/C=C/c1ccc(O)cc1)CC(=O)/C=C/c1ccc(O)cc1	–	inactive
